# In PubChem BioAssay (Tox21):
# “And” between values parts separate entries of the source, which are not always exact repeats. Equal entries are not always repeated. Records with an inconclusive call do not appear. Where a call stands in place of a potency, no number is given. Some compounds were tested as several samples or in several runs, with calls that do not always agree. The source made the active and inactive calls. Calls follow the shape of the dose curve; as a rule, active = well fitted curve in the direction sought with a large enough effect in the repeat runs; inconclusive = weak or mixed curves; inactive = no such curve, though single readings can be large; an effect the other way counts as inactive or inconclusive.
# Test: qHTS assay for identifying genotoxic compounds that show differential cytotoxicity against isogenic chicken DT40 cell lines with known DNA damage response pathways - Rev3 mutant cell line (AID 743014); also: nearly all actives have a fitted effect of over 55% in size
# Details: chicken DT40 Rev3-/- viability, CellTiter-Glo, 40 h; series mostly up to 68.4 µM
# Potency is read from the fitted curve at half-maximal effect.
row,SMILES,Potency
1,CCCc1c(OCCCOc2ccc(OCC(=O)O)cc2)ccc(C(C)=O)c1O,inactive
2,COc1ccc(C(=O)c2cccc(O)c2)c(OC)c1,inactive
3,O=C(CCCCCCCCC#CI)Oc1ccccc1,inactive
4,Cc1cc(O)c2c(O)c3c(O)cccc3cc2c1,inactive
5,CC1(C)C(=O)N(Br)C(=O)N1Cl,61.1 µM (active)

# Test: qHTS assay for identifying genotoxic compounds that show differential cytotoxicity against isogenic chicken DT40 cell lines with known DNA damage response pathways - Rad54/Ku70 mutant cell line (AID 743015); also: nearly all actives have a fitted effect of over 60% in size
# Details: DT40 Rad54/Ku70 mutant viability, CellTiter-Glo, 40 h; series mostly up to 66.8 µM
row,SMILES,Potency
1,O=S(=O)(c1ccccc1)c1ccc(Cl)cc1,48.6 µM (active)
2,CCCCC(CC)CNCC(CC)CCCC (configuration not stated),inactive
3,CNCCCC1c2ccccc2C=Cc2ccccc21,11.4 µM (active)
4,C1COCO1,inactive
5,OC(CCCN1CCCCC1)(c1ccccc1)c1ccccc1,29.8 µM (active)
6,Fc1ccccc1[C@@H](F)COC1CCC(Nc2ncnc3[nH]ncc23)CC1 (some centres not stated),12.2 µM (active)
7,CCCCCCCCCCCCCCCCBr,inactive
8,O=C1NCCN1,inactive
9,CC(=O)Nc1ccc(N)cc1,inactive
10,CCC(C)(C)C1CCC(O)CC1 (configuration not stated),inactive
11,Cc1ccc(/C=N/n2c(-c3ccccc3)csc2=S)cc1,29.8 µM (active)
12,CNC(=O)N(c1ccccc1)c1ccccc1,inactive
13,CC(CCc1ccc2c(c1)OCO2)NN (configuration not stated),inactive
14,Cc1cc(O)c(C(C)C)cc1Cl,inactive and 48.6 µM (active)
15,COC(=O)[C@@H]1CC2=CC(=O)CC[C@]2(C)[C@@]23O[C@@H]2C[C@@]2(C)[C@@H](CC[C@@]24CCC(=O)O4)[C@H]13,inactive
16,CCCCCCCCCCOS(=O)(=O)O,inactive

row,SMILES,Potency
1,C[C@@H]1C[C@H]2[C@@H]3CCC4=CC(=O)C=C[C@]4(C)[C@@]3(F)[C@@H](O)C[C@]2(C)[C@H]1C(=O)CO,26.6 µM (active)
2,CO[C@H]1C=CO[C@@]2(C)Oc3c(C)c(O)c4c(O)c(c5c(c4c3C2=O)=NC2(CCN(CC(C)C)CC2)N=5)NC(=O)/C(C)=C\C=C/[C@H](C)[C@H](O)[C@@H](C)[C@@H](O)[C@@H](C)[C@H](OC(C)=O)[C@@H]1C,11.9 µM (active) and 30 µM (active)
3,O=C(O)c1snc(Cl)c1Cl,61.1 µM (active)
4,CN(C)C(=O)Nc1ccc(Oc2ccc(Cl)cc2)cc1,15.4 µM (active)
5,Cc1ccnc2ccccc12,inactive
6,OCCSc1ccccc1,inactive
7,CO[Si](C)(OC)OC,inactive
8,CC(=O)Oc1ccc(C(=C2CCCCC2)c2ccc(OC(C)=O)cc2)cc1,inactive
9,CCCCCCOC(=O)CCCCCCCC(=O)OCCCCCC,inactive
10,O=C(O)c1cccc(O)c1,inactive
11,CC(=O)Oc1ccc2c(c1)CC[C@@H]1[C@@H]2CC[C@]2(C)[C@@H](O)CC[C@@H]12,23.7 µM (active)
12,c1cc[c]([Bi]([c]2ccccc2)[c]2ccccc2)cc1,61.1 µM (active)
13,C=CC(=O)NCOCC(C)C,inactive
14,CCC(C)(O)CCC=C(C)C (configuration not stated),inactive
15,COC(OC)(C(=O)c1ccccc1)c1ccccc1,48.5 µM (active)
16,Cc1oncc1C(=O)Nc1ccc(C(F)(F)F)cc1,2.27 µM (active) and 4.86 µM (active)
